Test results published in PubChem BioAssay (NCI).
This is part of a sample that, as a whole, favours compounds with a hit. Of some 83,000 tested, about 20% had one in any assay.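 Cells were grown in 96-well plates and exposed to the test compound at a single concentration for 48 hours; results are reported as percent growth, with values below 10 considered active.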 Values without a mark were called inactive. The source made the active and inactive calls.

How the values were obtained:
Test in all cases: NCI-60 one-dose screen, 48 h (100 = growth as untreated, 0 = no growth, -100 = all killed)
Settings in all cases: 10 µM unless noted
DU-145 prostate = system: DU-145 prostate
K-562 leukemia = system: K-562 leukemia
MALME-3M melanoma = system: MALME-3M melanoma
MDA-MB-231 breast = system: MDA-MB-231 breast
RXF 393 renal = system: RXF 393 renal
SF-268 CNS = system: SF-268 CNS
SF-295 CNS = system: SF-295 CNS
SF-539 CNS = system: SF-539 CNS
UACC-257 melanoma = system: UACC-257 melanoma
M14 melanoma = system: M14 melanoma
HCT-15 colon = system: HCT-15 colon
HT29 colon = system: HT29 colon
SNB-75 CNS = system: SNB-75 CNS
SNB-19 CNS = system: SNB-19 CNS
U251 CNS = system: U251 CNS
PC-3 prostate = system: PC-3 prostate
SK-MEL-5 melanoma = system: SK-MEL-5 melanoma
UACC-62 melanoma = system: UACC-62 melanoma
LOX IMVI melanoma = system: LOX IMVI melanoma
SK-MEL-28 melanoma = system: SK-MEL-28 melanoma

Row | Structure (SMILES) | growth (DU-145 prostate) | growth (K-562 leukemia) | growth (MALME-3M melanoma) | growth (MDA-MB-231 breast) | growth (RXF 393 renal) | growth (SF-268 CNS) | growth (SF-295 CNS) | growth (SF-539 CNS) | growth (UACC-257 melanoma) | growth (M14 melanoma) | growth (HCT-15 colon) | growth (HT29 colon) | growth (SNB-75 CNS) | growth (SNB-19 CNS) | growth (U251 CNS) | growth (PC-3 prostate) | growth (SK-MEL-5 melanoma) | growth (UACC-62 melanoma) | growth (LOX IMVI melanoma) | growth (SK-MEL-28 melanoma)
1 | Cc1c(NC(=O)OC[C@@H]2COCCN2)cn2ncnc(Nc3ccc4c(cnn4Cc4cccc(F)c4)c3)c12 | 10.1% | 11.5% | -27% (active) | 1.06% (active) | -62.4% (active) | -2.37% (active) | 14.6% | -52.4% (active) | -31.3% (active) | -29.3% (active) | 4.13% (active) | -6.28% (active) | -70.7% (active) | 6.8% (active) | -6.22% (active) | 9.24% (active) | -46.4% (active) | -14.7% (active) | -11% (active) | 
2 | COc1cc2nccc(Oc3ccc(NC(=O)Nc4cc(C)on4)c(Cl)c3)c2cc1OC | 31.2% | 5.94% (active) | 20.4% | 10% | -28.9% (active) | 21.7% | 19% | -50.3% (active) | 19.6% | 7.27% (active) | 18.3% | -9.07% (active) | -6.16% (active) | 32.8% | 28.2% | 21.1% | -19.7% (active) | 11.5% | -2.96% (active) | 
3 | O=C(COc1cccc(/C=C2\Cc3ccc(Cl)cc3C2=O)c1)Nc1nccs1 | 108% | 89.5% | 116% | 71.7% | 107% | 108% | 119% | 79.9% | 110% | 107% | 91.9% | 102% | 76.6% | 85.9% | 96.7% | 88% | 93.1% | 84.2% | 78% | 
4 | Cc1ccc(Nc2nccc(N(C)c3ccc4c(C)n(C)nc4c3)n2)cc1S(N)(=O)=O | 39.4% | 7.01% (active) | 2.35% (active) | -2.02% (active) | -37.5% (active) | 45.4% | 31.1% | -45.2% (active) | -6.96% (active) | -3.62% (active) | 14.3% | 3.61% (active) | -25.9% (active) | 30.9% | 18.8% | 45.2% | -34% (active) | -18.3% (active) | -30.1% (active) | 8.83% (active)
5 | CC(C)(C)c1cnc(CSc2cnc(NC(=O)C3CCNCC3)s2)o1 | 7.26% (active) | 4.07% (active) | -41.1% (active) | 6.82% (active) | -51.5% (active) | 12% | 11.6% | -33.1% (active) | -25.5% (active) | -58.6% (active) | 22.8% | -9.89% (active) | -39.5% (active) | 12.4% | 2.2% (active) | 0.914% (active) | -47.2% (active) | -49.7% (active) | 6.56% (active) | 
6 | CN1CCN(c2ccc(C(=O)Nc3n[nH]c4ccc(Cc5cc(F)cc(F)c5)cc34)c(NC3CCOCC3)c2)CC1 | 19.7% | -47.8% (active) | -83.4% (active) | -68.7% (active) | -90.5% (active) | -60.5% (active) | -70.4% (active) | -92.4% (active) | -85.4% (active) | -79.7% (active) | -65.7% (active) | -56.8% (active) | -93.2% (active) | -50.3% (active) | -83.7% (active) | -12.3% (active) | -96.5% (active) | -78.4% (active) | -89.7% (active) | -87% (active)
7 | COc1cc2ncnc(Nc3ccc(O)cc3)c2cc1OC | 61.3% | 73% | 102% | 88.8% | 82.3% | 86.6% | 98.8% | 73.4% | 63.7% | 79.7% | 95.8% | 68.2% | 64% | 77.7% | 83.6% | 91% | 98.2% | 76.7% | 92.2% | 
8 | COc1ccc(Nc2ncccc2NC(=O)c2cn(Cc3cccc(Oc4ccccc4)c3)nn2)cc1 | 93.4% | 73.8% | 85.8% | 87.1% | 79.6% | 82.3% | 92.8% | 95.1% | 93% | 95.9% | 78.3% | 101% | 83.8% | 95.3% | 89.8% | 69.8% | 76.2% | 67% | 86.6% | 102%
9 | O=c1[nH]c([C@@H]2CCCN2)nc2c1oc1ccc(Cl)cc12 | 73.1% | 43% | 64.2% | 67.3% | 72.4% | 65.2% | 52.7% | 12.6% | 64.6% | 53.6% | 66.3% | 43.9% | 7.8% (active) | 74.8% | 42.6% | 58% | 51.2% | 78.5% | 39% | 
10 | CCN(CC)CCN1C(=O)c2cccc3c(-c4ccc5c(c4)ncn5C4CCCCC4)ccc(c23)C1=O | 28.4% | -14.2% (active) | -74.5% (active) | 11.8% | -11.4% (active) | 39.9% | -41.7% (active) | -76.2% (active) | -15% (active) | -62.8% (active) | 8.61% (active) | 0.739% (active) | 4.41% (active) | 32.6% | 14.7% | 5.21% (active) | -96.6% (active) | 22% | -81.6% (active) | 
11 | CC1=CC2c3oc(-c4ccccc4)c(C(=O)c4ccccc4)c3CNC2C=C1 (stereo not drawn) | 112% | 95.8% | 98.8% | 88.4% | 94.2% | 97.9% | 95.9% | 109% | 70.6% | 96.1% | 97.2% | 84.2% | 79.7% | 91.6% | 80.7% | 94% | 103% | 87.9% | 86.2% | 
12 | NC(=O)Nc1cc(-c2cccc(F)c2)sc1C(=O)N[C@H]1CCCNC1 | -8.14% (active) | 2.46% (active) | 0.0893% (active) | -8.48% (active) | -89.1% (active) | -9.94% (active) | 3.74% (active) | -77.5% (active) | 5.95% (active) | -13.8% (active) | -10.6% (active) | -24% (active) | -89.8% (active) | -26.7% (active) | -62% (active) | 16.2% | -27.5% (active) | -21.1% (active) | -75.2% (active) | 
13 | C[C@@H]1COCCN1c1cc(C2([S@](C)(=N)=O)CC2)nc(-c2ccnc3[nH]ccc23)n1 | 17.5% | 10.8% | 43.1% | 48% | -28.4% (active) | 43.5% | 19% | 1.29% (active) | 52.8% | 10.6% | 31.7% | 13.4% | 31.1% | 28% | 32.2% | 50.7% | 21.4% | 23.7% | 2.37% (active) | 
14 | C=CCn1c(=O)c2cnc(Nc3ccc(N4CCN(C)CC4)cc3)nc2n1-c1cccc(C(C)(C)O)n1 | 17.2% | 1.55% (active) | 44.8% | 9.62% (active) | -27.1% (active) | 30.7% | 34.8% | -26.3% (active) | 46.1% | 9.79% (active) | 4.74% (active) | -12.4% (active) | 3.88% (active) | 26.9% | 16.7% | 28.4% | 18.2% | 42.6% | 5.87% (active) | 
15 | COc1cccc(Nc2ncnn3ccc(CN4CC[C@@H](N)[C@H](O)C4)c23)c1 | 27.1% | 2.52% (active) | 86.4% | 31.3% | -41.4% (active) | 45.1% | 72.9% | -2.77% (active) | 76.1% | 96% | 28.7% | 27.1% | -44.6% (active) | 43.1% | 63.2% | 56.3% | 76.2% | 93.4% | 35.3% | 
